Source: the supplement of paper PMC7366291
Structures can show the parent of a compound that is named as a salt. ± gives the standard deviation or the standard deviation of the averaged measurements.

Key:
Details in all cases: 25 µM; exposure: 24-48 hpf
[1] = test system: Danio rerio Tg(wt1b:EGFP) embryo, pronephros; assay: glomerular separation, fold change vs DMSO control; higher = glomeruli further apart (abnormal)
Method in brief: (§1)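 Using a Fiji macro, distances and angles were calculated from 16 reference points set by hand on maximum projections of pronephroi imaged dorsally (470 nm, 10 z-slices) in agarose-filled 96-well plates. The dechorionated Tg(wt1b:EGFP) zebrafish embryos had received 25 μM compound in 0.5% DMSO in HEPES-buffered E3 with 0.003% PTU from 24 to 48 hpf at 28.5°C. Values more than 2 SD from a feature's mean were excluded. Each feature appears as a fold change over the mean of DMSO-treated embryos from the same day.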

[2] = test system: Danio rerio Tg(wt1b:EGFP) embryo, pronephros; assay: glomerular width (mean of left and right), fold change vs DMSO control; higher = wider glomerulus
Method in brief: as §1

[3] = test system: Danio rerio Tg(wt1b:EGFP) embryo, pronephros; assay: fraction of imaged embryos annotated as normal kidney; higher = less nephrotoxic; extreme values may be limits of the assay
Method in brief: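 Embryos of the Tg(wt1b:EGFP) zebrafish line were dechorionated and held in 12-well plates with 25 μM compound in 0.5% DMSO and 5 mM HEPES-buffered E3 containing 0.003% PTU, from 24 to 48 hpf at 28.5°C. Larvae were then anaesthetised with tricaine, set dorsal side up in agarose-filled 96-well plates, and their pronephroi imaged by widefield fluorescence at 470 nm over 10 z-slices. Each value is the fraction of embryos per treatment placed in the normal-kidney category after manual annotation of maximum projections.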

[4] = test system: Danio rerio Tg(wt1b:EGFP) embryo, pronephros; assay: pronephric angle neck segment to proximal convoluted tubule (mean of left and right), fold change vs DMSO control; higher = larger pronephric angle
Method in brief: as §1

Compound	glomerular separation [1]	glomerular width [2]	fraction of imaged embryos annotated as normal kidney [3]	pronephric angle neck segment [4]
Cc1cc2cc3c(C)cc(=O)oc3c(C)c2o1 [Trioxsalen]	0.97 ± 0.24	1.019 ± 0.01	0.917	1.03 ± 0.049
O=C(C1CCCCC1)N1CC(=O)N2CCc3ccccc3C2C1 (stereo unspecified) [Praziquantel]	1.18 ± 0.28	1 ± 0.052	0.545	1.02 ± 0.057
COc1ccc(C[C@@H]2c3cc(OC)c(OC)cc3CC[N@+]2(C)CCC(=O)OCCCCCOC(=O)CC[N@@+]2(C)CCc3cc(OC)c(OC)cc3[C@H]2Cc2ccc(OC)c(OC)c2)cc1OC [Cisatracurium besylate]	0.571 ± 0.3	1.21 ± 0.0036	0.833	0.984 ± 0.035
C[C@@H]1C[C@H]2[C@@H]3C[C@H](F)C4=CC(=O)C=C[C@]4(C)[C@@]3(F)[C@@H](O)C[C@]2(C)[C@@]1(O)C(=O)COC(=O)C(C)(C)C [Flumethasone pivalate]	1.2 ± 0.37	1.04 ± 0.015	0.25	0.989 ± 0.0085
CCCNC(C)(C)COC(=O)c1ccccc1 [Meprylcaine hydrochloride]	1.08 ± 0.26	0.936 ± 0.03	1	0.9842 ± 0.0035
C=C[C@H]1CN2CC[C@H]1C[C@@H]2[C@@H](O)c1ccnc2ccc(OC)cc12 [Quinidine hydrochloride monohydrate]	0.962 ± 0.19	1.13 ± 0.084	0.75	1.01 ± 0.016
CN[C@@H]1[C@H](O)[C@H](NC)[C@H]2O[C@@]3(O)C(=O)C[C@@H](C)O[C@H]3O[C@@H]2[C@H]1O [Spectinomycin dihydrochloride]	0.786 ± 0.48	1.07 ± 0.021	0.909	0.9719 ± 0.0052
CCCNC(=O)NS(=O)(=O)c1ccc(Cl)cc1 [Chlorpropamide]	1.09 ± 0.39	1.06 ± 0.087	0.75	1.051 ± 0.0085
CC(=O)OCC(=O)[C@@]1(O)CC[C@H]2[C@@H]3CCC4=CC(=O)CC[C@]4(C)[C@@]3(F)[C@@H](O)C[C@@]21C [Fludrocortisone acetate]	1.6 ± 0.63	1.23 ± 0.023	0.583	1.18 ± 0.16
CC[C@H]1OC(=O)C[C@@H](O)[C@H](C)[C@@H](O[C@@H]2O[C@H](C)[C@@H](O[C@H]3C[C@@](C)(O)[C@@H](O)[C@H](C)O3)[C@H](N(C)C)[C@H]2O)[C@@H](CC=O)C[C@@H](C)C(=O)/C=C/C(C)=C/[C@@H]1CO[C@@H]1O[C@H](C)[C@@H](O)[C@@H](OC)[C@H]1OC [Tylosin]	0.911 ± 0.28	0.983 ± 0.0057	0.833	1.005 ± 0.0099
CC12CC3CC(C)(C1)CC(N)(C3)C2 [Memantine Hydrochloride]	1 ± 0.34	1.05 ± 0.079	0.917	0.9526 ± 0.0081
COc1ccc(CC(C)NCC(O)c2ccc(O)c(NC=O)c2)cc1 (stereo unspecified) [Formoterol fumarate]	0.928 ± 0.31	0.97 ± 0.051	0.917	1.05 ± 0.034
Cc1ccc(C)c(OCCCC(C)(C)C(=O)O)c1 [Gemfibrozil]	5.88 ± 2.2	0.602 ± 0.06	0	1.73 ± 0.11
Cn1c(=O)c2c(ncn2C)n(C)c1=O [Caffeine]	0.852 ± 0.19	0.921 ± 0.018	0.9	1.05 ± 0.099
CNCCCN1c2ccccc2CCc2ccccc21 [Desipramine hydrochloride]	0.966 ± 0.26	0.996 ± 0.032	0.833	1 ± 0.047
C#CCN[C@@H]1CCc2ccccc21 [Rasagiline]	1.13 ± 0.38	0.994 ± 0.012	0.667	0.972 ± 0.021
CC[C@H]1OC(=O)[C@H](C)[C@@H](O[C@H]2C[C@@](C)(OC)[C@@H](O)[C@H](C)O2)[C@H](C)[C@@H](O[C@@H]2O[C@H](C)C[C@H](N(C)C)[C@H]2O)[C@](C)(O)C[C@@H](C)/C(=N\OCOCCOC)[C@H](C)[C@@H](O)[C@]1(C)O [Roxithromycin]	0.811 ± 0.45	1 ± 0.014	0.75	1.02 ± 0.03
CN(C)CCCOc1nn(Cc2ccccc2)c2ccccc12 [Benzydamine hydrochloride]	1.24 ± 0.21	1.03 ± 0.035	1	0.9939 ± 0.0028
CC1CC(OC(=O)c2ccccc2O)CC(C)(C)C1 (stereo unspecified) [Homosalate]	0.865 ± 0.19	0.8777 ± 0.0016	0.667	1.15 ± 0.044
